# Test results as given in PubChem BioAssay AID2315 (National Center for Advancing Translational Sciences (NCATS), 2010).
# Screen size: about 290,000 compounds; about 27,000 (9.3%) were called active. Rule as the data show it: active = inhibition mostly above about 28% (no sharp cut-off); inactive = mostly below about 43%. Only a selection was taken, and actives are over-represented in it overall.
# Experiment: A qHTS for Small Molecule Inhibitors of Shiga Toxin; also: 0% is about no effect
# Details: Vero cells, Shiga toxin protein synthesis inhibition reporter; at 38.7 µM, hits give high values
row,SMILES,inhibition
1,CC(=O)c1sc(NC(=O)C2=NN(c3ccccc3)C(=O)CC2)nc1C,21.6% (inactive)
2,O=C(NCCc1c[nH]c2ccccc12)c1cccc(Br)c1,22.8% (inactive)
3,C=CCc1cccc2cc(C(=O)OCC)c(=O)oc12,2.24% (inactive)
4,O=C(NCCc1ccccc1)c1ccc(NC2=NC3CS(=O)(=O)CC3S2)cc1 (stereo not given),3.05% (inactive)
5,Cc1ccccc1-n1cc(CNC(=O)C2CCC(=O)N(C3CC3)C2)cn1 (stereo not given),21.3% (inactive)
6,CC(C)c1ccc(C2C(C(=O)c3ccco3)=C(O)C(=O)N2CC2CCCO2)cc1 (stereo not given),1.66% (inactive)
7,CCC(=O)Nc1ccc(Nc2nc(Cl)nc(Nc3ccc(NC(=O)CC)cc3)n2)cc1,4.44% (inactive)
8,CCOC(=O)C1(Cc2ccccc2C)CCCN(C(=O)CCc2c(C)noc2C)C1 (stereo not given),15.6% (inactive)
9,CS(=O)(=O)N(CC(=O)N1CCN(Cc2ccccc2)CC1)c1ccc2c(c1)OCCO2,-18.5% (inactive)
10,Cc1cccc(C(=O)OC(C)CN2CCCC2)c1 (stereo not given),5.97% (inactive)
11,CCc1ccnc(NC(=O)Nc2ccc(OCc3ccccc3)cc2)c1,17.6% (inactive)
12,CCn1c(=O)c2ccccc2n(CC(=O)N2CCCc3ccccc32)c1=O,-12.6% (inactive)
13,CS(=O)(=O)N(CC(=O)N1CCCCCC1)c1cccc(Cl)c1Cl,-8.4% (inactive)
14,O=C(CCn1c(=S)[nH]c2cc3c(cc2c1=O)OCO3)NCc1ccc(Cl)cc1,1.66% (inactive)
15,O=C1CCCCN1CCCC(=O)N1CCCC(Nc2ccc(F)cc2)C1 (stereo not given),7.4% (inactive)
16,CCCCCCC(=O)N(O)C1CC(=O)N(c2ccccc2)C1=O (stereo not given),-2.28% (inactive)
17,COc1cc(Cl)ccc1OCc1cc(C(=O)N2CC[C@@H]3CCCC[C@H]3C2)no1,120% (active)
18,O=C(CCc1nnc2ccc(NCCCN3CCCC3=O)nn12)NCc1ccccc1Cl,20.3% (inactive)
19,Cc1noc(NS(=O)(=O)c2ccc(N/C=C/C(=O)c3ccccc3)cc2)c1C,71.6% (active)
20,COc1ccc(NC(C(=O)Nc2cccc(C(C)=O)c2)c2ccccc2)cc1 (stereo not given),27.6% (active)
21,O=C(NCCc1ccc2c(c1)OCCO2)c1cc2ccccc2o1,5.6% (inactive)
22,c1ccc(C2=Nc3cccc4cccc(c34)N2)cc1,3.03% (inactive)
23,CN1CCN(c2ccc(NC(=O)c3ccc4c(c3)OCCO4)cc2Cl)CC1,77.9% (active)
24,CC(C)(C)C1CCC(=NNC(=O)c2cc(-c3ccccc3)n[nH]2)CC1 (stereo not given),5.96% (inactive)
25,O=C(CN1CCN(c2ccccn2)CC1)Nc1ccc(Br)cc1,-9.75% (inactive)

row,SMILES,inhibition
1,O=c1cc(-c2ccc(O)cc2)oc2c([C@@H]3O[C@H](CO)[C@@H](O)[C@H](O)[C@H]3O)c(O)cc(O)c12,18.1% (inactive)
2,O=S(=O)([N-]c1nc2ccccc2nc1-[n+]1ccc(Cc2ccccc2)cc1)c1ccc(Br)s1,47.8% (active)
3,COc1ccc2[nH]c(=O)c(CN(Cc3cccnc3)S(=O)(=O)c3ccccc3F)cc2c1,-10.7% (inactive)
4,CC1CN(C(=S)Nc2cccc(F)c2)CC(C)O1 (stereo not given),-2.89% (inactive)
5,CCN1CCN(C(=O)Cn2nc(C)n3c(cc4c(OC)cccc43)c2=O)CC1,-14.6% (inactive)
6,CCOC(=O)C(C)n1cnc2scc(-c3ccc(C)c(C)c3)c2c1=O (stereo not given),2.19% (inactive)
7,COc1ccccc1N1CCN(C(=O)c2cc(-c3ccc(Cl)c(Cl)c3)on2)CC1,0.847% (inactive)
8,C/C(=C\C(=O)c1cccnc1)Nc1ccc(C)c(C)c1,43.6% (inactive)
9,COc1ccc(-n2nnnc2-c2nc3ccccc3s2)cc1,77.2% (active)
10,O=C(Nc1cc(C(=O)Nc2ccc(S(=O)(=O)O)cc2)cc(C(=O)Nc2ccc(S(=O)(=O)O)cc2)c1)Nc1cc(C(=O)Nc2ccc(S(=O)(=O)O)cc2)cc(C(=O)Nc2ccc(S(=O)(=O)O)cc2)c1,-5.01% (inactive)
11,CN1CCN(c2ccc(S(=O)(=O)N3CCCCC3)cc2NC(=O)Cc2ccccc2F)CC1,-8% (inactive)
12,COc1cccc(-c2nc(S(=O)(=O)c3ccccc3)c(N3CCOCC3)o2)c1,20.2% (inactive)
13,O=c1[nH]n(-c2ccc([N+](=O)[O-])cc2)c(=O)c2ccccc12,-17% (inactive)
14,Cc1cc(C(=O)NNC(=S)Nc2ccccc2C)cs1,66.8% (active)
15,O=C(c1c(F)cccc1F)N1CCN(c2ncc(Br)cn2)CC1,-6.62% (inactive)
16,CCn1c(SCC(=O)Nc2nccs2)nnc1-c1ccco1,-6.37% (inactive)
17,C/C(=N\NC(=O)CNc1cccc2ccccc12)c1ccc(Br)s1,-8.07% (inactive)
18,O=C(CCl)N(Cc1cccc([N+](=O)[O-])c1)c1cccc(Cl)c1,-27.9% (inactive)
19,O=C(NCCc1ccccc1Cl)C1CCC(=O)N(CCCc2ccccc2)C1 (stereo not given),-7.04% (inactive)
20,COCCCNC(=O)CN1C(=O)CSc2ccc(S(=O)(=O)N3CCOCC3)cc21,15.9% (inactive)
21,Nn1c(SCc2ccccc2)nnc1C1CCCCC1,101% (active)
22,Cc1ccc(C(=O)CSc2ccccc2C(=O)O)cc1,39.6% (inactive)
23,Clc1ccccc1CSc1nnc(-c2ccco2)c(-c2ccco2)n1,-3.95% (inactive)
24,COc1ccc(C2CC(c3cccs3)=NN2c2ccc(F)cc2)cc1OC (stereo not given),26.5% (inactive)
25,CCc1nn(CCCC(=O)NCc2ccc(C)cc2)c(=O)c2cc3occc3n12,18.7% (inactive)

row,SMILES,inhibition
1,CCOc1cc(/C=C2\SC(N3CCCC(C)C3)=NC2=O)ccc1O (stereo not given),60.1% (active)
2,O=C(Nc1cccc(Cl)c1N1CCOCC1)c1cccnc1,-2.36% (inactive)
3,Cc1cccc(NC(=O)Nc2nnc(-c3ccccc3)o2)c1,-5.35% (inactive)
4,C/C(=N\NC(=O)CC(C)C)c1c(C(F)(F)F)[nH]n(-c2nc3ccccc3s2)c1=O,65.9% (active)
5,CCCc1cc(=O)[nH]c(SCC(=O)c2cc(C)n(CCC)c2C)n1,-17.8% (inactive)
6,O=C(/C=C\NCC(=O)c1ccccc1)c1ccccc1,17.6% (inactive)
7,CCOc1cc(C(=S)N2CCOCC2)ccc1OS(=O)(=O)c1ccc(Br)cc1,1.09% (inactive)
8,Cc1cc(C(=O)NC2CCCc3c2cnn3-c2cccc(C)c2C)c(C)o1 (stereo not given),3.44% (inactive)
9,CCOc1cccc(C(=O)Nc2cnn(Cc3ccccc3)c2)c1,17.4% (inactive)
10,O=S(=O)(NCC1CN(S(=O)(=O)c2ccc3c(c2)OCCO3)C1)c1c(F)cccc1F,-12.4% (inactive)
11,CCOCCc1nn2c(=O)cc(CSCC(=O)Nc3cccc(C)c3C)nc2s1,-13.9% (inactive)
12,O=S(=O)(NCCc1ccncc1)c1ccccc1,-5.04% (inactive)
13,Brc1ccc(Nc2c3c(nc4ncnn24)CCC3)cc1,-2.6% (inactive)
14,O=C(OCc1ccccc1F)c1ccc2c(c1)OCCO2,104% (active)
15,Cc1cc(OCC(=O)N2CCN(c3ncccn3)CC2)ccc1Cl,-7.52% (inactive)
16,CCOC(=O)CSc1nc2ccc(C)cc2[nH]1,46.5% (inactive)
17,CS(=O)(=O)N1CCc2nc(-c3ccccc3)sc2C1,99.9% (active)
18,Cc1ccc(OCCCC(=O)N2CCOCC2)c(C)c1,88.9% (active)
19,Cc1ccc(NC2CCCN(C(=O)CCc3cn[nH]c3)C2)cc1C (stereo not given),9.62% (inactive)
20,CCOc1cc(/C=C2/C(=N)N3OC(C)=CC3=NC2=O)ccc1OC,-19.9% (inactive)
21,CCCCCC(=O)NC(=S)NNC(=O)c1ccc([N+](=O)[O-])cc1,-13.4% (inactive)
22,Cc1cc(CNC(=O)c2cccc([N+](=O)[O-])c2)c2ccccc2n1,54% (inactive)
23,Cc1ccc(N(Cc2ccc(C(=O)Nc3ccccc3C(=O)NCc3ccco3)cc2)S(C)(=O)=O)cc1C,-16.6% (inactive)
24,OCCN1CCN(c2nnc(-c3ccccc3)c3ccccc23)CC1,-4.9% (inactive)
25,CN(C(=O)c1ccccc1)c1nccnc1C#N,-2.8% (inactive)

row,SMILES,inhibition
1,N#Cc1ccc(-c2nc3cc(C#N)c(C#N)cc3nc2-c2ccccc2)cc1C#N,56.6% (active)
2,O=C(Nc1ccncc1)c1ccc(Cl)c([N+](=O)[O-])c1,-0.478% (inactive)
3,CCOc1ccc(C(C(=O)NCCOC)N(CCOC)C(=O)CCC(=O)Nc2ccccn2)cc1 (stereo not given),-13.1% (inactive)
4,CCCCCn1c(=O)[nH]c2cc(C(=O)NCCCN3CCCCC3C)ccc2c1=O (stereo not given),-23.9% (inactive)
5,COc1ccc(-c2nonc2NC(=O)c2oc3ccc(F)cc3c2C)cc1OC,-3.6% (inactive)
6,Cc1cccc(-n2c(O)c(C=Nc3ccccc3N)c(=O)[nH]c2=O)c1,57% (active)
7,CCOC(=O)c1c(NC(=O)CSc2nccc(=O)[nH]2)sc(C)c1C,-11.1% (inactive)
8,O=C(CSc1nnc(-c2ccc([N+](=O)[O-])cc2)o1)Nc1ccccn1,88.1% (active)
9,COC(=O)CCc1ccccc1S(=O)(=O)N(CCC(=O)OC)Cc1ccccc1,-5.55% (inactive)
10,Cn1c(=NC(=O)CSCC(=O)N2CCCCC2)sc2ccccc21,20.2% (inactive)
11,O=C(N/N=C/c1ccco1)c1csc2c1CCCC2,122% (active)
12,CCn1c(=S)sc2c(=O)n(CC(=O)Nc3ccc(OC)cc3)c(C)nc21,-8.22% (inactive)
13,Cc1cnc(NC(=O)c2ccccn2)s1,11.7% (inactive)
14,O=C(NCc1cccs1)c1ccc2c(c1)ncn2C1CCCC1,38% (active)
15,CCc1ccccc1N(CC(=O)NCC1CCCO1)C(=O)CCC(=O)Nc1nccs1 (stereo not given),-6.86% (inactive)
16,COc1cccc(CN(C)C(=O)CC23CC4CC(CC(C4)C2)C3)c1OC,-11.5% (inactive)
17,NC(=O)c1c(Nc2nc3c(F)cccc3s2)sc2c1CCCC2,13.4% (inactive)
18,Cc1cccc(-n2cnc(C(=O)Nc3cccnc3)c2)n1,101% (active)
19,C/C(=N/NC(=O)c1ccn(C)n1)c1ccncc1,81.2% (active)
20,Cc1ccc(C(C)C)cc1OCC(=O)Nc1ccccc1N1CCCC1,38.7% (inactive)
21,CC1CCN(c2ccc(C(=O)Nc3nnc(C4CC4)s3)cc2[N+](=O)[O-])CC1,1.09% (inactive)
22,O=C(NCCc1ccccc1)C1CCN(S(=O)(=O)c2ccc(Br)s2)CC1,9.64% (inactive)
23,Cc1cc(=O)n2nc(N3CCC(C(=O)Nc4c(F)c(F)c(F)c(F)c4F)CC3)sc2n1,-3.72% (inactive)
24,CCN(CC)Cc1cc(C(C)=O)ccc1O,-16.1% (inactive)
25,Cc1ccc(/C=N/NC(=O)C2=NNC(c3ccccc3)(c3ccccc3)C2)c(O)c1,33.7% (inactive)
